Laboratory results as given in PubChem BioAssay (Tox21).
Inconclusive results are not listed. Activity calls are given as the source filed them. Unless noted, calls follow the shape of the dose curve; as a rule, active = well fitted curve in the direction sought with a large enough effect in the repeat runs; inconclusive = weak or mixed curves; inactive = no such curve, though single readings can be large; an effect the other way counts as inactive or inconclusive.

Legend:
[1] = qHTS assay to identify small molecule agonists of the estrogen receptor alpha (ER-alpha) signaling pathway in the presence of an antagonist - cell viability counter screen (AID 1259386);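 also: series mostly up to about 92 µM; cells exposed to compounds for 22 h at 37 °C before the viability read; nearly all actives have a fitted effect of over 30% in size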
Summary of the method: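 Cells are starved of estrogens for 5 days in charcoal-stripped serum, seeded for 24hr and co-treated with ICI-182,780 (10.0nM final) and test compounds. After 22hr at 37C, viability is read as CellTiter-Fluor fluorescence.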

[2] = biological target: Progesterone receptor (Homo sapiens) (UniProt P06401); test: qHTS assay to identify small molecule agonists of the progesterone receptor (PR) signaling pathway (AID 1346784; calls by dose curve; also: nearly all actives have a fitted effect of over 30% in size)
Progesterone receptor (Homo sapiens), sequence (P06401 whole entry, looked up): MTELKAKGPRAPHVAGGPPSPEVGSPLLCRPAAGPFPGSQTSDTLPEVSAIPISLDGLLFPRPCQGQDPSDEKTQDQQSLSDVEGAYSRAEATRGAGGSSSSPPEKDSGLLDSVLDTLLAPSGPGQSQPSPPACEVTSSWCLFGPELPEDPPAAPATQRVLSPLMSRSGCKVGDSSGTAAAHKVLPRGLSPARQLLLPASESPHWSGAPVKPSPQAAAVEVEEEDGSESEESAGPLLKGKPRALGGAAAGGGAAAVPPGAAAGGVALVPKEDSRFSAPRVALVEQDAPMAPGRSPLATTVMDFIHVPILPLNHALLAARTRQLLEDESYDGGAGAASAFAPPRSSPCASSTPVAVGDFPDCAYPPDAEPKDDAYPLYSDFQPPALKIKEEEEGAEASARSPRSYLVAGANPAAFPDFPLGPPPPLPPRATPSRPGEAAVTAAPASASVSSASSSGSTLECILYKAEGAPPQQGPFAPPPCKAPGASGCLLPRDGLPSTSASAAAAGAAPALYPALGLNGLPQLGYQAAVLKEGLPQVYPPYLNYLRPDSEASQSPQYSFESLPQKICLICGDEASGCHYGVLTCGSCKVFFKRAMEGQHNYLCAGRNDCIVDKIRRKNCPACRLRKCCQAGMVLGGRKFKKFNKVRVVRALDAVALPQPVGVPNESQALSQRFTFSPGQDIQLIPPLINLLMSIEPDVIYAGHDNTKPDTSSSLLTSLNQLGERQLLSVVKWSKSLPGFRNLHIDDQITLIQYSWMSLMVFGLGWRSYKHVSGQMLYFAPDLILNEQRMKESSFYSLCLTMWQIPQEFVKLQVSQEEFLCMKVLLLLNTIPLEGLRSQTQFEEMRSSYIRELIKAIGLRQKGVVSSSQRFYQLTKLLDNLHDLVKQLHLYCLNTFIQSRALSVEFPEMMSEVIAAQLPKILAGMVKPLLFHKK
Summary of the method: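 PR-UAS-bla HEK 293T cells carrying a UAS-driven beta-lactamase reporter were seeded in medium with 2% charcoal-stripped FBS, preincubated 6 hr at 37C, then exposed to compounds in DMSO for 16 hr; agonism was read by LiveBLAzer B/G FRET fluorescence.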

[3] = biological target: Progesterone receptor (Homo sapiens) (UniProt P06401); test: qHTS assay to identify small molecule antagonists of the progesterone receptor (PR) signaling pathway (AID 1346795; active = well fitted inhibition curve with a large enough effect in the signal ratio in the repeat runs, not every such curve was filed as active; the % refers to the signal ratio; also: potency is read from the fitted curve at half-maximal effect)
Summary of the method: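 PR-UAS-bla HEK293T cells carrying a UAS-driven beta-lactamase reporter were plated in medium with 2% charcoal-stripped FBS and rested 6 hr at 37C. Compounds were added with 1 nM R5020 (final) for 16 hr, then FRET substrate loaded 2 hr at room temperature.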

[4] = qHTS assay to identify small molecule antagonists of the progesterone receptor (PR) signaling pathway - cell viability counter screen (AID 1346798); also: series mostly up to about 92 µM; nearly all actives have a fitted effect of over 50% in size
Summary of the method: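 PR-UAS-bla HEK293T cells in medium with 2% charcoal-stripped FBS were treated with compounds plus R5020 for 16 hr at 37C. Cell viability was then read by CellTiter-Glo luminescence after 30 min at room temperature in the same wells.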

[5] = qHTS assay to identify small molecule agonists of the progesterone receptor (PR) signaling pathway - cell viability counter screen (AID 1346799; calls by dose curve; also: nearly all actives have a fitted effect of over 45% in size)
Summary of the method: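 PR-UAS-bla HEK293T cells, 3,000 per well in medium with 2% charcoal-stripped FBS, were preincubated 6 hr at 37C, then exposed to compounds for 16 hr; viability was read as CellTiter-Glo luminescence after 30 min at room temperature.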

[6] = qHTS assay to identify small molecule antagonists of the TGF-beta/Smad signaling pathway - cell viability counter screen (AID 1346824); also: nearly all actives have a fitted effect of over 50% in size
Summary of the method: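 SBE-bla HEK 293T cells, incubated overnight, then compound plus 0.25 ng/mL TGF-beta1 (stock added) for 5 hr at 37 C. Viability was read in the same wells by CellTiter-Glo luminescence after 30 min at room temperature.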

[7] = qHTS assay to identify small molecule agonists of the TGF-beta/Smad signaling pathway - cell viability counter screen (AID 1346829); also: top concentration of the series differs between compounds; nearly all actives have a fitted effect of over 45% in size
Summary of the method: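 Tox21 qHTS format: SBE-bla HEK 293T cells treated with DMSO-dissolved compounds for 5 hr; CellTiter-Glo luminescence after 30 min at room temperature.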

[8] = qHTS assay to identify small molecule agonists of the TGF-beta/Smad signaling pathway (AID 1346859; active = well fitted activation curve with a large enough effect in the signal ratio in the repeat runs, not every such curve was filed as active; the % refers to the signal ratio; also: series mostly up to about 77 µM)
Summary of the method: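 HEK 293T cells stably carrying a beta-lactamase reporter driven by the Smad binding element were seeded overnight, exposed to DMSO-dissolved compounds for 5 hr at 37 C, 5% CO2, then loaded with FRET substrate for 2 hr at room temperature.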

[9] = biological target: Thyrotropin-releasing hormone receptor (Homo sapiens) (UniProt P34981); test: qHTS assay to identify small molecule antagonists of the thyrotropin-releasing hormone receptor (TRHR) signaling pathway (AID 1346877; active = well fitted inhibition curve with a large enough effect in the repeat runs, not every such curve was filed as active; also: series mostly up to about 51 µM)
Thyrotropin-releasing hormone receptor (Homo sapiens), sequence (P34981 whole entry, looked up): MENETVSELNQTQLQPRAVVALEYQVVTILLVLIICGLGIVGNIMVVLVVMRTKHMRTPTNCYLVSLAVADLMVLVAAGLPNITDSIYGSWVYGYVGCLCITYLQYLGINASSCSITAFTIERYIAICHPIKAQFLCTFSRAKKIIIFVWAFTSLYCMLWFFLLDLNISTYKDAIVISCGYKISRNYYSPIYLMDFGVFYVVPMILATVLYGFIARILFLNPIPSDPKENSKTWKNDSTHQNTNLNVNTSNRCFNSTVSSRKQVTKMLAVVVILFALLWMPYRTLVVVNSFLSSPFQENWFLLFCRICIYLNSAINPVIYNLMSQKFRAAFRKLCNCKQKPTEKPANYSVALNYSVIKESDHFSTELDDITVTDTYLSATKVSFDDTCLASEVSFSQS
Summary of the method: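 Cells (TRHR-HEK293) are plated and kept 18 h at 37 °C/5% CO2. A calcium-sensitive dye is added for 2 h, compound follows for 5 min at room temperature, and TRH is then given at 1 nM final.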

[10] = biological target: Thyrotropin-releasing hormone receptor (Homo sapiens) (UniProt P34981); test: qHTS assay to identify small molecule agonists of the thyrotropin-releasing hormone receptor (TRHR) signaling pathway (AID 1346891; calls by dose curve; also: series mostly up to about 58 µM)
Summary of the method: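 TRHR-expressing HEK293 cells were plated 18 h at 37 °C/5% CO2, loaded with calcium dye 2 h at 37 °C, then given compound in DMSO; fluorescence was read kinetically for 3 min at 1 s intervals.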
% is scaled to controls: 0 for no effect and ±100 for the full control effect.

O=C(O)c1cccc(Cl)c1
inactive: Potency [1] | Potency [2] | Potency [3] | Potency [4] | Potency [5] | Potency [6] | outcome [7] | outcome [8] | outcome [9] | outcome [10]

O=NN1CCCCC1
inactive: Potency [1] | Potency [2] | Potency [3] | Potency [4] | Potency [5] | Potency [6] | outcome [7] | outcome [8] | outcome [9] | outcome [10]

OCCSCSCCO
inactive: Potency [1] | Potency [2] | Potency [3] | Potency [4] | Potency [5] | Potency [6] | outcome [7] | outcome [8] | outcome [9] | outcome [10]

COC(=O)c1ccccc1S(=O)(=O)NC(=O)N(C)c1nc(C)nc(OC)n1
inactive: Potency [1] | Potency [2] | Potency [3] | Potency [4] | Potency [5] | Potency [6] | outcome [7] | outcome [8] | outcome [9] | outcome [10]

NC1=NC(=O)C(c2ccccc2)O1 (stereo not drawn)
inactive: Potency [1] | Potency [2] | Potency [3] | Potency [4] | Potency [5] | Potency [6] | outcome [7] | outcome [8] | outcome [9] | outcome [10]

Fc1cc(Br)ccc1CBr
inactive: Potency [1] | Potency [2] | Potency [3] | Potency [4] | Potency [5] | Potency [6] | outcome [7] | outcome [8] | outcome [9] | outcome [10]

CN1C[C@@H](NS(=O)(=O)N(C)C)C[C@@H]2c3cccc4c3c(cn4C)C[C@H]21
inactive: Potency [1] | Potency [2] | Potency [3] | Potency [4] | Potency [5] | Potency [6] | outcome [7] | outcome [8] | outcome [9] | outcome [10]

CNC(=O)O/N=C(\C)SC
inactive: Potency [1] | Potency [2] | Potency [3] | Potency [4] | Potency [5] | Potency [6] | outcome [7] | outcome [9] | outcome [10]

CCCCc1ccc(O)cc1
inactive: Potency [1] | Potency [2] | Potency [3] | Potency [4] | Potency [5] | Potency [6] | outcome [7] | outcome [8] | outcome [9] | outcome [10]

O=C(N[C@H]1CN2CCC1CC2)c1cc2ccoc2cn1
inactive: Potency [1] | Potency [2] | Potency [3] | Potency [4] | Potency [5] | Potency [6] | outcome [7] | outcome [8] | outcome [9] | outcome [10]

CNC(=O)Oc1c(C(C)(C)C)cc(C)cc1C(C)(C)C
inactive: Potency [1] | Potency [2] | Potency [3] | Potency [4] | Potency [5] | Potency [6] | outcome [7] | outcome [8] | outcome [9] | outcome [10]

OC(c1ccc(F)cc1)(c1cncnc1)c1ccccc1Cl (stereo not drawn)
inactive: Potency [1] | Potency [2] | Potency [4] | Potency [5] | Potency [6] | outcome [7] | outcome [8] | outcome [9] | outcome [10]
active: Potency [3] 48.6 µM

CNC(=O)Oc1cccc(C(C)C)c1
inactive: Potency [1] | Potency [2] | Potency [3] | Potency [4] | Potency [5] | Potency [6] | outcome [7] | outcome [8] | outcome [9] | outcome [10]

CCCSC(=O)N(CCC)CCC
inactive: Potency [1] | Potency [2] | Potency [3] | Potency [4] | Potency [5] | Potency [6] | outcome [7] | outcome [8] | outcome [9] | outcome [10]

CCC(Cl)[N+](=O)[O-] (stereo not drawn)
inactive: Potency [1] | Potency [2] | Potency [3] | Potency [4] | Potency [5] | Potency [6] | outcome [7] | outcome [8] | outcome [9] | outcome [10]

CC1=C(C(=O)O)N2C(=O)[C@@H](N)[C@H]2SC1
inactive: activity change, negative = cytotoxicity [1] 2.04% [at 19 µM] | activation [2] -0.285% [at 19 µM] | activity change, negative = inhibition [3] 1.39% [at 18.9 µM] | activity change, negative = cytotoxicity [4] 11.2% [at 18.9 µM] | activity change, negative = cytotoxicity [5] 0.398% [at 19 µM] | viability change, negative = cytotoxic [6] 0.38% [at 15.8 µM] | activity change, negative = cytotoxicity [7] 8.87% [at 15.8 µM] | activation [8] 3.18% [at 15.8 µM] | activity, negative = inhibition [9] -1.01% [at 10.5 µM] | activation [10] -0.183% [at 11.8 µM]

N#CCBr
inactive: Potency [1] | Potency [2] | Potency [3] | Potency [4] | Potency [5] | Potency [6] | outcome [7] | outcome [8] | outcome [9] | outcome [10]

COc1ccc(C(=O)N2CCCC2=O)cc1
inactive: Potency [1] | Potency [2] | Potency [3] | Potency [4] | Potency [5] | Potency [6] | outcome [7] | outcome [8] | outcome [9] | outcome [10]

CN1CCC(O)(c2ccc(F)cc2)C(C(=O)c2ccc(F)cc2)C1 (stereo not drawn)
inactive: Potency [1] | Potency [2] | Potency [3] | Potency [4] | Potency [5] | Potency [6] | outcome [7] | outcome [8] | outcome [9] | outcome [10]

COc1ncc(F)c2nc(S(=O)(=O)Nc3c(F)cccc3F)nn12
inactive: Potency [1] | Potency [2] | Potency [3] | Potency [4] | Potency [5] | Potency [6] | outcome [7] | outcome [8] | outcome [9] | outcome [10]

CNCC(=O)c1ccc(O)c(O)c1
inactive: Potency [1] | Potency [2] | Potency [3] | Potency [4] | Potency [5] | Potency [6] | outcome [7] | outcome [8] | outcome [9] | outcome [10]

N#Cc1c(Cl)cccc1Cl
inactive: Potency [1] | Potency [2] | Potency [3] | Potency [4] | Potency [5] | Potency [6] | outcome [7] | outcome [8] | outcome [9] | outcome [10]

CCOC(=O)C(c1c(O)c2ccccc2oc1=O)c1c(O)c2ccccc2oc1=O
inactive: Potency [1] | Potency [2] | Potency [3] | Potency [4] | Potency [6] | outcome [7] | outcome [8] | outcome [9] | outcome [10]

Nc1cc2c3c(c1)C(c1ccccc1)=N[C@@H](NC(=O)c1cccnc1)C(=O)N3CC2
inactive: Potency [1] | Potency [2] | Potency [3] | Potency [5] | Potency [6] | outcome [7]

CCCCc1c(C)nc(NCC)[nH]c1=O
inactive: Potency [1] | Potency [2] | Potency [3] | Potency [4] | Potency [5] | Potency [6] | outcome [7] | outcome [9] | outcome [10]
